# According to PubChem BioAssay (NCATS):
# Values without a mark were called inactive. Results filed as inconclusive are left out. Entries that show only a call come without a potency. Activity calls are given as the source filed them. The call rests on the fitted dose curve; in most records, active means well fitted curve in the direction sought with a large enough effect; inconclusive means small, poorly fitted or top-dose-only effect, or another doubt; inactive means no such curve, though single readings can be large; an effect the other way counts as inactive or inconclusive.
# How the values were obtained:
# [1] = Quantitative High-Throughput drug screen in 47 multiple myeloma cell lines against the NCATS MIPE library collection: OPM2_DSMZ cell viability assay (AID 1919872); further: nearly all actives have a fitted effect of over 30% in size; further: potency means the concentration at half of the fitted maximal effect
# Summary of the method: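 Primary qHTS used for cherry-picking: cells at 500/well, library compounds for 48 h (37C, 5% CO2), luminescent ATP assay.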
# [2] = Quantitative High-Throughput drug screen in 47 multiple myeloma cell lines against the NCATS MIPE library collection: KMS28BM_JCRB cell viability assay (AID 1919874); further: nearly all actives have a fitted effect of over 35% in size; further: potency means the concentration at half of the fitted maximal effect
# Summary of the method: (§1)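 MIPE 4.0 approved/investigational drugs; 500 cells/well; 48 h 37 °C humidified 5% CO2; CTG luminescence readout; DMSO = 100%, media = 0% viability.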
# [3] = Quantitative High-Throughput drug screen in 47 multiple myeloma cell lines against the NCATS MIPE library collection: KMS11_JCRBsus cell viability assay (AID 1919873); further: nearly all actives have a fitted effect of over 50% in size; further: potency means the concentration at half of the fitted maximal effect
# Summary of the method: as §1
# [4] = biological target: Cytochrome P450 3A4 (Homo sapiens) (UniProt P08684); assay: qHTS for inhibitors of CYP3A4 against the NCATS DSHEA and TCM libraries (AID 1919971);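 further: inhibition lowers luminescence from luciferin made by CYP3A4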
# Summary of the method: (§2)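 Luminescent P450-Glo format: compounds preincubated 15 min with enzyme and luciferin substrate, reaction run 30-45 min after NADPH regeneration solution. Intraplate controls: ketoconazole for CYP3A4 and CYP2C19, sulfaphenazole for CYP2C9.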
# [5] = biological target: Cytochrome P450 2D6 (Homo sapiens) (UniProt P10635); assay: qHTS for inhibitors of CYP2D6 against the NCATS DSHEA and TCM libraries (AID 1919972)
# Summary of the method: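 Luminescent P450-Glo read-out of CYP2D6 turnover of a luciferin substrate after NADPH-driven reaction of 30-45 min at room temperature. Compounds were first preincubated 15 min with enzyme at titrated concentrations; quinidine was the intraplate control.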
# [6] = biological target: Cytochrome P450 2C9 (Homo sapiens) (UniProt P11712); assay: qHTS for inhibitors of CYP2C9 against the NCATS DSHEA and TCM libraries (AID 1919973);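 further: luminogenic pro-luciferin CYP2C9 substrate turned into luciferin with NADPH regeneration; series mostly up to about 34 µM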
# Summary of the method: as §2
# [7] = biological target: Cytochrome P450 2C19 (Homo sapiens) (UniProt P33261); assay: qHTS for inhibitors of CYP2C19 against the NCATS DSHEA and TCM libraries (AID 1919974); conditions: CYP2C19 enzyme inhibition, luminescence qHTS;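 further: luminescence from luciferin released by CYP2C19 oxidation of a pro-luciferin substrate; potency means the concentration at half of the fitted maximal effect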
# Summary of the method: as §2
# [8] = KB-3-1 P-gp reporter qHTS against the NCATS DSHEA and TCM libraries (AID 1919975)
# Summary of the method: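 Cell viability by CellTiter-Glo luminescence following ~72 h compound exposure (concentration-response). Uses parental, non-P-gp-overexpressing KB-3-1 line, 500 cells/well in DMEM/10% FBS, attached ~4 h before dosing.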
# [9] = qHTS Counterscreen for compound interference against the NCATS DSHEA and TCM libraries (AID 1919978); conditions: firefly luciferase detection reagent interference, luminescence;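 further: compounds preincubated with 1 µM D-luciferin or buffer before detection reagent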
# Source text: PI: Anton Simeonov Ph.D. Assay Development and Screening Technology Laboratory (ADST) National Center for Advancing Translational Sciences (NCATS), Rockville, MD National Institute of Health (NIH), Bethesda, Maryland Dietary Supplements and Natural Products have minor oversight of their safety and efficacy. We assembled a collection of Dietary Supplements and Natural Products (DSNP) as well as Traditional Chinese Medicinal (TCM) Plant extracts, which were screened against an in vitro panel of assays, including a liver cytochrome p450 enzyme panel, CAR/PXR signaling pathways, and P-gp transporter assays, to assess their activity. This pipeline facilitated the interrogation of Natural Product-Drug Interaction (NaPDI) through prominent metabolizing pathways. In addition, we compared the activity profiles of the DSNP/TCM substances with those of an approved drug collection. Many of the approved drugs have well-annotated mechanisms of action (MOA) while the MOAs for most of the DSNP and TCM samples remain unknown. Based on the premise that compounds with similar activity profiles tend to share similar targets or MOA, we clustered the library activity profiles to identify overlap with the NCATS Pharmaceutical Collection to predict the MOAs of the DSNP/TCM substances. Overall, we highlight four significant bioactivity profiles (measured by p-values) as examples of this prediction. To assess broad cytotoxicity, we employed screening against a HepG2 cell line. In addition, transporter-mediated drug interactions are utilized in the characterization of DDIs using a P-glycoprotein (P-gp) assays. To profile potential P-gp activity, a differential cell viability was measured against two cell lines: a parental KB-3-1 human cervical adenocarcinoma cell line and the drug-resistant subline KB-8-5-11 that overexpresses P-gp. […] To this end, we profiled both collections for potential CAR and/or PXR activity, employing a previously published 1536-well qHTS assay. […] Reference: [1] Lee TD, et al. A High-Throughput Screen of a Library of Therapeutics Identifies Cytotoxic Substrates of P-glycoprotein. Mol Pharmacol. Nov 2019;96(5):629-640. doi:10.1124/mol.119.115964
# PROTOCOL TABLE (as described by Inglese J, Shamu CE and Guy RK. 2007) SEQUENCE No. (e.g., 1, 2, 3, etc.); […] (e.g., Cells, Incubation, Reagent, etc.); VALUE; DESCRIPTION. 1; Reagent; 4 uL; D-luciferin or buffer only, white solid-bottom Greiner plate. 2; Compounds and control; 16 nL; Kalypsis pintool (Wako USA). 3; Incubation; 15 min; room temperature. 4; Reagent; 4 uL; luciferin detection reagent. 5; Centrifuge; 1000 RPM; 15 sec. 6; Incubation; 30 min; room temperature. 7; Read; Luminescence; ViewLux plate reader. NOTES (numbers refer to Sequence numbers above) 1. […] Plates were then read for luminescence intensity on a ViewLux detector. […]
# [10] = Dual reporter qHTS for agonist of Pregnane X Receptor (hPXR) against the NCATS DSHEA and TCM libraries: Fluorescence readout (AID 1920058)
# Summary of the method: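 hPXR-Luc HepG2 cells, 2000/well in charcoal-stripped serum, attached 5 h, dosed for ~24 h at 37 °C. Fluorescence read is CellTiter-Fluor viability (Ex/Em 405/540 nm); rifampicin positive, tetraoctyl ammonium bromide (92 µM) cytotoxicity controls.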
# Cytochrome P450 2D6 (Homo sapiens), sequence (P10635 whole entry, looked up): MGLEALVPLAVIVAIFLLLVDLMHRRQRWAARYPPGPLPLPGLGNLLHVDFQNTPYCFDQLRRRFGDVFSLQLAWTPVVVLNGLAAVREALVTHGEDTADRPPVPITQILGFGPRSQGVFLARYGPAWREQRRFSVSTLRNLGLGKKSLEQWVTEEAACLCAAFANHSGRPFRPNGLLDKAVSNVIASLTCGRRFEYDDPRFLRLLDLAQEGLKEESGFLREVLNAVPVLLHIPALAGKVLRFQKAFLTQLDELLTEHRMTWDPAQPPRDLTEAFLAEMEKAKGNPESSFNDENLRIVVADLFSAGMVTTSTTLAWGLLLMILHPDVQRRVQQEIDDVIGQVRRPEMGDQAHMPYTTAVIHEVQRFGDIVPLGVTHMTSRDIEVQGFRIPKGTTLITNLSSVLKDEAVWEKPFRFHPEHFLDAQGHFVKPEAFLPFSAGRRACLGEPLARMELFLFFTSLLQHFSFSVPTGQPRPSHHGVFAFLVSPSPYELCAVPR
# Cytochrome P450 3A4 (Homo sapiens), sequence (P08684 whole entry, looked up): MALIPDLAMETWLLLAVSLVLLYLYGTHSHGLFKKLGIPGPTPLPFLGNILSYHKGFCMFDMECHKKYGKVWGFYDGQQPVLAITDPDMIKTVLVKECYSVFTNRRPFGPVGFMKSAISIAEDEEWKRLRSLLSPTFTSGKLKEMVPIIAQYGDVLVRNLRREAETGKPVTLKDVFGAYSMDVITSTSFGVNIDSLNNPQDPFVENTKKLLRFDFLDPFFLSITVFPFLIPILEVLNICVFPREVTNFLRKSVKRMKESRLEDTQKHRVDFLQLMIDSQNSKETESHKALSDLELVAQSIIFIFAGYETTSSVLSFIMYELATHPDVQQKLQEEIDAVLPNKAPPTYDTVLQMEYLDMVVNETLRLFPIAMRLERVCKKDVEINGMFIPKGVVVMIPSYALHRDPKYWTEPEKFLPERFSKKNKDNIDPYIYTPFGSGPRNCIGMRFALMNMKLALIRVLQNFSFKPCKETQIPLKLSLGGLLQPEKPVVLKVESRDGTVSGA
# Cytochrome P450 2C19 (Homo sapiens), sequence (P33261 whole entry, looked up): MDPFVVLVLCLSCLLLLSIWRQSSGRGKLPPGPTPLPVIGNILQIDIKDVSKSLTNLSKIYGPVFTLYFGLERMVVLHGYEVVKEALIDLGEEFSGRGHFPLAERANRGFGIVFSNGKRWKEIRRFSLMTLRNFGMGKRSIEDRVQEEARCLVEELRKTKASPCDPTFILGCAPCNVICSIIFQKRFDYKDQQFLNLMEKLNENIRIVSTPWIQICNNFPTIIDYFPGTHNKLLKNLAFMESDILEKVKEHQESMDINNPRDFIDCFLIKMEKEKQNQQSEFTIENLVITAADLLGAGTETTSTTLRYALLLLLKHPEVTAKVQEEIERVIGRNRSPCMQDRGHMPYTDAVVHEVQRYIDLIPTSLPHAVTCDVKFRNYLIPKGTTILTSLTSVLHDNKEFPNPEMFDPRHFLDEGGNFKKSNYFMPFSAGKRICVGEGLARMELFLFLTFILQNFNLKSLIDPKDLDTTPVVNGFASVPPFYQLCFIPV
# Cytochrome P450 2C9 (Homo sapiens), sequence (P11712 whole entry, looked up): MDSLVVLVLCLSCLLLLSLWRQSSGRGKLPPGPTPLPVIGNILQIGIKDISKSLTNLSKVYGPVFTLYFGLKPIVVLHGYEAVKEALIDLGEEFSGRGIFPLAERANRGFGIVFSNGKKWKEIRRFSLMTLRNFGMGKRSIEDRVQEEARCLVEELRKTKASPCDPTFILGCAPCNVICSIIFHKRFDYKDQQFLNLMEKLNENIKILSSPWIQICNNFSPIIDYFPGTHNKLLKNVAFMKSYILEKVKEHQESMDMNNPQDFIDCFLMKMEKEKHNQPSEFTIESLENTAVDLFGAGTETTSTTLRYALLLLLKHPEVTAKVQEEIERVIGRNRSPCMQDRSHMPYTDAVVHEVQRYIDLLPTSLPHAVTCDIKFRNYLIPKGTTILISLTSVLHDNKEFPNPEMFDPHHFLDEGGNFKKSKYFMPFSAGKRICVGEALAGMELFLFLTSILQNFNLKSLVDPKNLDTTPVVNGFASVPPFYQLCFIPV
smiles,measurement,setting,value
O=C1NC(=O)C(=Cc2ccc3nccnc3c2)S1,Potency,[1],inactive
same,Potency,[2],7.24 µM (active)
CNC(=O)c1ccc2cc(C3(O)CCn4cncc43)ccc2c1 (configuration not stated),Potency,[1],inactive
same,Potency,[3],inactive
same,Potency,[2],inactive
NC[C@@H]1O[C@@H](O[C@H]2[C@@H](O)[C@H](O[C@@H]3[C@@H](O)[C@@H](N)C[C@H](N)[C@H]3O[C@H]3O[C@H](CN)[C@@H](O)[C@@H](O)[C@H]3N)O[C@H]2CO)[C@H](N)[C@@H](O)[C@@H]1O,Potency,[1],inactive
same,Potency,[3],inactive
same,Potency,[2],inactive
C[N+]1(C)[C@@H]2CC(OC(=O)[C@H](CO)c3ccccc3)C[C@H]1[C@H]1O[C@@H]12 (some centres not stated),Potency,[1],inactive
same,Potency,[3],inactive
same,Potency,[2],inactive
CCN(CC)CCOc1ccc(C(=C(Cl)c2ccccc2)c2ccccc2)cc1,Potency,[1],inactive
same,Potency,[2],10.5 µM (active)
Cc1[nH]c(C=C2C(=O)Nc3ccc(S(=O)(=O)Cc4c(Cl)cccc4Cl)cc32)c(C)c1C(=O)N1CCC[C@H]1CN1CCCC1,Potency,[1],26.4 µM (active)
same,Potency,[3],11.8 µM (active)
same,Potency,[2],20.9 µM (active)
CC(C(=O)O)c1ccc(-c2ccccc2)c(F)c1 (configuration not stated),Potency,[1],inactive
same,Potency,[2],14.8 µM (active)
CO[C@H]1C=CO[C@@]2(C)Oc3c(C)c(O)c4c(O)c(c5c(c4c3C2=O)NC2(CCN(CC(C)C)CC2)N=5)=NC(=O)C(C)=CC=C[C@H](C)[C@H](O)[C@@H](C)[C@@H](O)[C@@H](C)[C@H](OC(C)=O)[C@H]1C,Potency,[1],inactive
same,Potency,[3],inactive
same,Potency,[2],inactive
O=C1NC(=O)C(=Cc2ccc3c(c2)OC(F)(F)O3)S1,Potency,[1],inactive
same,Potency,[3],inactive
same,Potency,[2],inactive
Cc1cc(OCCCc2c(C(=O)O)n(Cc3cccnc3)c3c(-c4c(COc5ccc(N6CCN([S+](C)(=O)[O-])CC6)cc5)nn(C)c4C)cccc23)cc(C)c1Cl,Potency,[1],10.5 µM (active)
same,Potency,[3],23.5 µM (active)
same,Potency,[2],23.5 µM (active)
CC(C)(C)C(=O)Oc1ccc2c(c1)nc(NC(=O)c1cccc([N+](=O)[O-])c1)n2CCCO,Potency,[1],inactive
same,Potency,[3],inactive
same,Potency,[2],inactive
CC1(C)S[C@H]2[C@H](NC(=O)[C@@H](N)c3ccc(O)cc3)C(=O)N2[C@@H]1C(=O)O,Potency,[1],inactive
same,Potency,[3],18.7 µM (active)
same,Potency,[2],5.9 µM (active)
c1cc(-c2sc(-c3ccncc3)c(-c3ccncc3)c2-c2ccncc2)ccn1,Potency,[1],inactive
same,Potency,[3],inactive
same,Potency,[2],inactive
COc1ccc(-c2coc3cc(O)ccc3c2=O)cc1,Potency,[1],inactive
same,Potency,[3],18.7 µM (active)
same,outcome,[4],inactive
same,outcome,[5],inactive
same,outcome,[6],inactive
same,Potency,[7],14.1 µM (active)
same,outcome,[8],inactive
same,max response,[9],-1.37%
same,outcome,[10],inactive
CON=C(C(=O)N[C@@H]1C(=O)N2C(C(=O)OCOC(=O)C(C)(C)C)=C(C=Cc3scnc3C)CS[C@H]12)c1csc(N)n1,Potency,[1],inactive
same,Potency,[3],inactive
same,Potency,[2],inactive
CCc1ccc(C=C2SC(=S)NC2=O)cc1,Potency,[1],inactive
same,Potency,[2],inactive
CC(C)(C(=O)NCC(F)(F)C(F)(F)F)C(=O)N[C@@H]1C(=O)Nc2ccccc2-c2ccccc21,Potency,[1],inactive
same,Potency,[2],inactive
O=C(O)C=Cc1ccc(O)c(O)c1,Potency,[1],inactive
same,Potency,[2],inactive
COCCOc1nc(-c2ccc(Cl)c(Cl)c2)n(-c2ccc(NC(=O)CCl)cc2)n1,Potency,[1],inactive
same,Potency,[2],16.6 µM (active)
C=C1C(=O)OC(CCCCCCCC)C1C(=O)O (configuration not stated),Potency,[1],inactive
same,Potency,[2],inactive
Nc1ncnc2ccccc12,Potency,[1],inactive
same,Potency,[3],inactive
same,Potency,[2],inactive
NS(=O)(=O)c1ccc(NC2=CC(=O)c3ccccc3C2=O)cc1,Potency,[1],inactive
same,Potency,[2],inactive
NS(=O)(=O)c1cccc2c1C(=O)c1cccc(O)c1C2=O,Potency,[1],2.64 µM (active)
same,Potency,[3],0.105 µM (active)
same,Potency,[2],0.469 µM (active)
CC(C)=CC[C@@H](O)C1=CC(=O)c2c(O)ccc(O)c2C1=O,Potency,[1],1.32 µM (active)
same,Potency,[3],1.18 µM (active)
same,Potency,[2],0.833 µM (active)
N[C@@]1(C(=O)O)CS(=O)(=O)[C@H]2[C@H](C(=O)O)[C@H]21,Potency,[1],inactive
same,Potency,[3],inactive
same,Potency,[2],inactive
COc1cccc([C@@H](C)NCCCc2ccccc2Cl)c1,Potency,[1],inactive
same,Potency,[2],inactive
NC(=O)[C@@H](CCC(F)(F)F)N(Cc1ccc(-c2ncon2)cc1F)S(=O)(=O)c1ccc(Cl)cc1,Potency,[1],inactive
same,Potency,[2],20.9 µM (active)
O=C1NC(=O)C(=Cc2cccc(C(F)(F)F)c2)S1,Potency,[1],inactive
same,Potency,[2],inactive
COc1ccc(-c2coc3cc(O)cc(O)c3c2=O)cc1,Potency,[1],inactive
same,Potency,[3],inactive
same,Potency,[2],inactive
O=c1c(-c2ccc(O)cc2)coc2cc(O[C@@H]3O[C@H](CO)[C@H](O)[C@H](O)[C@H]3O)ccc12,Potency,[1],inactive
same,Potency,[3],inactive
same,Potency,[2],inactive
same,outcome,[4],inactive
same,outcome,[5],inactive
same,outcome,[8],inactive
same,max response,[9],1.56%
same,outcome,[10],inactive
C[C@H]1[C@H](NC(=O)C(=NOC(C)(C)C(=O)O)c2csc(N)n2)C(=O)N1S(=O)(=O)O,Potency,[1],inactive
same,Potency,[3],inactive
same,Potency,[2],inactive
OC[C@H]1O[C@@H](Oc2cc(O)cc(C=Cc3ccc(O)cc3)c2)[C@H](O)[C@@H](O)[C@H]1O,Potency,[1],inactive
same,Potency,[3],inactive
same,Potency,[2],inactive
O=C(O)c1cc(O)c2c(c1)C(=O)c1cccc(O)c1C2=O,Potency,[1],inactive
same,Potency,[3],inactive
same,Potency,[2],inactive
CC(=O)O[C@]1(C(C)=O)CC[C@@H]2[C@@H]3C[C@H](C)C4=CC(=O)CC[C@]4(C)[C@H]3CC[C@@]21C,Potency,[3],20.9 µM (active)
O=C(O)c1c(Cl)c(Cl)c(Cl)c(Cl)c1-c1c2cc(I)c(=O)c(I)c-2oc2c(I)c(O)c(I)cc12,Potency,[3],6.62 µM (active)
CN(C)c1cc(NC(=O)CNC(C)(C)C)c(O)c2c1C[C@@H]1C[C@H]3[C@H](N(C)C)C(=O)C(C(N)=O)=C(O)[C@@]3(O)C(=O)C1=C2O,Potency,[3],inactive
same,Potency,[2],inactive
Clc1cc(Cl)cc(CNc2ncncc2-c2ccc3c(c2)OCO3)c1,Potency,[3],16.6 µM (active)
COC1CCC(N(C(=O)C2CCC(C)CC2)c2cc(C3=CCCCC3)sc2C(=O)O)CC1 (configuration not stated),Potency,[1],inactive
same,Potency,[2],inactive
CC(=O)N(C)C1(c2ccccc2)CCN(CCC[C@]2(c3ccc(Cl)c(Cl)c3)CCCN(C(=O)c3ccccc3)C2)CC1,Potency,[3],9.35 µM (active)
same,Potency,[2],20.9 µM (active)
CNC1CCC(N(Cc2cccc(-c3ccncc3)c2)C(=O)c2sc3c(F)ccc(F)c3c2Cl)CC1 (configuration not stated),Potency,[3],9.35 µM (active)
same,Potency,[2],26.4 µM (active)
O=C(NCc1ccccc1)c1csc(Nc2ccncn2)n1,Potency,[3],26.4 µM (active)
same,Potency,[2],18.7 µM (active)
COc1cccc2c1CCCC2CCCN1CCN(C2CCCCC2)CC1 (configuration not stated),Potency,[3],18.7 µM (active)
same,Potency,[2],18.7 µM (active)
Cn1cc(C=C2C(=O)Nc3cccnc32)c2ccccc21,Potency,[1],inactive
same,Potency,[2],inactive
NC(=O)c1ccc2nc(-c3ccc(Oc4ccc(Cl)cc4)cc3)[nH]c2c1,Potency,[3],11.8 µM (active)
CCNc1cc(NC2CCC(O)CC2)nc(Nc2ccc3c(ccn3Cc3ccccc3)c2)n1 (configuration not stated),Potency,[3],20.9 µM (active)
